The record followed here is PubChem BioAssay (NCATS).

One test has as its system MKL-1. In words: qHTS assay to identify novel small-molecules to repurpose for Merkel cell carcinoma treatment (AID 1296009). Further: nearly all actives have a fitted effect of over 60% in size. The following applies: MCC and control cell lines, CellTiter-Glo viability, 72 h; series mostly up to 46 µM. Summed up:
(§1)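 Cells were treated for 72 hr at 37 degree celsius with compounds in 8- or 11-point dose response. Viability was read by CellTiter-Glo luminescence, normalized to no-cell (cytotoxicity) and DMSO controls.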

Another test deals with UISO. The description is as above. The following applies: MCC and control cell lines, CellTiter-Glo viability, 72 h; series mostly up to 46 µM. The method in brief: as §1
(In ATP-based viability assays light output follows the ATP content of the culture.)

In a further test the test system is WaGa. The test is described as above. The following applies: MCC and control cell lines, CellTiter-Glo viability, 72 h; series mostly up to 46 µM. The method in brief:
as §1

In a further test the test system is C33A. In words: Primary qHTS to identify gynecologic anti-cancer compounds using libraries of approved drugs and bioactive compounds (AID 1345084). Further: nearly all actives have a fitted effect of over 55% in size. The following applies: Gynecologic cancer cell panel viability, ATPlite luminescence, 48 h; series mostly up to 57.5 µM. Summed up: (§2)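 Cytotoxicity screen measuring ATP content by luciferase luminescence. Each compound is applied at five concentrations for 48 h at 37 C with 5% CO2.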
In general terms: In qHTS, concentration-response curves come from the screen itself.

The next test relates to CAOV3. The description is as above. The following applies: Gynecologic cancer cell panel viability, ATPlite luminescence, 48 h; series mostly up to 57.5 µM. Summed up:
as §2

The next test relates to Es-2. The description is as above. The following applies: Gynecologic cancer cell panel viability, ATPlite luminescence, 48 h; series mostly up to 57.5 µM. Summed up: as §2
In the next test the test system is HeLa. The description is as above. The following applies: Gynecologic cancer cell panel viability, ATPlite luminescence, 48 h; series mostly up to 57.5 µM. Summed up:
as §2

In another test the test system is OV90. Described as above. The following applies: Gynecologic cancer cell panel viability, ATPlite luminescence, 48 h; series mostly up to 57.5 µM. Summed up: as §2
The test system of the next test is Tov-21-G. Described as above. The following applies: Gynecologic cancer cell panel viability, ATPlite luminescence, 48 h; series mostly up to 57.5 µM. The method in brief:
as §2

A short description of test [1]: qHTS assay to identify inhibitors of the type 1 interferon - major histocompatibility complex class I in skeletal muscle: Counter screen cell viability and HiBit confirmation (AID 1347412). Further: nearly all actives have a fitted effect of over 60% in size. The following applies: iHSKM muscle cells + IFN-b, HiBiT or CellTiter-Glo, 24 h. Summed up:
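CRISPR HLA-B*08:01-HiBit immortalized human myoblasts (C25cl48) stimulated with 4 ng/ml IFN-beta and compounds (12-point 1:3, top 46 uM final) for 24 h at 37 C. Duplicate plates read by HiBit lytic luminescence or CellTiter Glo ATP.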

A further test has as its system CASKI. In words: Primary qHTS to identify gynecologic anti-cancer compounds using libraries of approved drugs and bioactive compounds (AID 1345084). Further: nearly all actives have a fitted effect of over 55% in size. The following applies: Gynecologic cancer cell panel viability, ATPlite luminescence, 48 h; series mostly up to 57.5 µM. Summed up: as §2
A further test concerns Hek293T. The description is as above. The following applies: Gynecologic cancer cell panel viability, ATPlite luminescence, 48 h, control line for the selectivity index; series mostly up to 57.5 µM. The method in brief: as §2
In another test the test system is JEG-3. Described as above. The following applies: Gynecologic cancer cell panel viability, ATPlite luminescence, 48 h; series mostly up to 57.5 µM. Summed up: as §2
The next test has as its system MKL-2. In words: qHTS assay to identify novel small-molecules to repurpose for Merkel cell carcinoma treatment (AID 1296009). Further: nearly all actives have a fitted effect of over 60% in size. The following applies: MCC and control cell lines, CellTiter-Glo viability, 72 h; series mostly up to 46 µM. The method in brief: as §1
A further test relates to PA-1. In words: Primary qHTS to identify gynecologic anti-cancer compounds using libraries of approved drugs and bioactive compounds (AID 1345084). Further: nearly all actives have a fitted effect of over 55% in size. The following applies: Gynecologic cancer cell panel viability, ATPlite luminescence, 48 h; series mostly up to 57.5 µM. The method in brief: as §2
The next test relates to Tov112D. The description is as above. The following applies: Gynecologic cancer cell panel viability, ATPlite luminescence, 48 h; series mostly up to 57.5 µM. The method in brief:
as §2

A further test deals with SKOV3. The description is as above. The following applies: Gynecologic cancer cell panel viability, ATPlite luminescence, 48 h; series mostly up to 57.5 µM. The method in brief:
as §2

Records with an inconclusive call do not appear. A number with no mark means an inactive call. Activity calls are given as the source filed them. The call rests on the fitted dose curve; in most records, active means well fitted curve in the direction sought with a large enough effect; inconclusive means small, poorly fitted or top-dose-only effect, or another doubt; inactive means no such curve, though single readings can be large; an effect the other way counts as inactive or inconclusive.
On the % scale 0 is the no-effect control and ±100 the full control effect; potency means the concentration at half of the fitted maximal effect.

As to `CCCCCNC(=O)N1CCC(CN(Cc2ccc(Cl)cc2)Cc2ccc([N+](=O)[O-])s2)C1` (stereo not drawn), the Potency entry in the test with MKL-1, in the test on UISO and in the test with WaGa was “inactive” each time.
Turning to `O=C(O)[C@H]1O[C@H](Oc2cc3oc(-c4ccccc4)cc(=O)c3c(O)c2O)[C@H](O)[C@@H](O)[C@H]1O`, the Potency entry with MKL-1, in the test with UISO and in the test with WaGa was “inactive” throughout.
Take `COCCOc1nc(-c2ccc(Cl)c(Cl)c2)n(-c2ccc(NC(=O)CCl)cc2)n1`: the Potency entry with MKL-1, in the test with HeLa and in the test with OV90 was “inactive” each time. Moreover, the Potency in the test on C33A was 20 µM (active); in the test on CAOV3, 28.2 µM (active); in the test with Es-2 it was 11.2 µM (active); in the test with Tov-21-G, 5.62 µM (active); in test [1] (HiBiT), 3.52 µM (active); in test [1] (Viability) it was 7.87 µM (active).
Consider `CN(C)Cc1cccc(N=C(c2ccccc2)c2c(O)[nH]c3cc(C(=O)N(C)C)ccc23)c1`, for which the Potency result with MKL-1 and with WaGa was “inactive” each time.
`CN(C[C@@H]1COCCO1)S(=O)(=O)Nc1ccc2ccc3ncc(-c4cnn(C)c4)cc3c(=O)c2c1`: the Potency result in the test with MKL-1, with WaGa, in the test with CASKI, with Es-2, in the test on Hek293T and in the test on JEG-3 was “inactive” in each case. Further, in the test on OV90, the Potency entry is “inactive”. In addition, the Potency in the test with HeLa is 12.6 µM (active); with Tov-21-G, 20 µM (active).
For the molecule `Cc1ccc(C(C)(O)c2nc3ccccc3s2)c(C)c1` (stereo not drawn), the Potency was 16.6 µM (active) in the test on MKL-1 and 7.43 µM (active) in the test on WaGa.
For `O=C(O)c1ccc(-c2c[nH]c3ncc(-c4ccccc4)cc23)cc1C1CCCC1`, the Potency entry with MKL-1, in the test with UISO and with WaGa was “inactive” each time.
Take `CC1(C)S[C@H]2[C@H](NC(=O)[C@@H](N)c3ccc(O)cc3)C(=O)N2[C@@H]1C(=O)O`: the figures for the Potency in the test on MKL-2 and with WaGa were 4.18 µM (active) and 2.64 µM (active), respectively. In the test on UISO, the Potency result is “inactive”.
As for `COc1ccc(-c2oc3c(CC=C(C)C)c(OC4O[C@H](CO)[C@@H](O)[C@H](O)[C@@H]4O)cc(O)c3c(=O)c2OC2O[C@@H](C)[C@H](O)[C@@H](O)[C@@H]2O)cc1` (stereo partly drawn), the Potency entry in the test with MKL-1 and with WaGa was “inactive” in each case.
In the case of `O=C(NCc1ccccc1)c1csc(Nc2ccncn2)n1`, the Potency is 8.33 µM (active) in the test on MKL-1, 23.5 µM (active) in the test on UISO and 9.91 µM (active) in test [1] (HiBiT). Besides, the Potency entry in the test with C33A, in the test on CASKI, with Es-2, with HeLa, in the test on Hek293T and in the test with JEG-3 was “inactive” in each case. Further, the Potency entry in the test with OV90, with PA-1 and in the test on Tov112D was “inactive” in each case. The activity change, negative = inhibition in [1] (Viability, at 45.9 µM (top of the series)) is -20.4%.
Consider `CC(C)=CC[C@@H](O)C1=CC(=O)c2c(O)ccc(O)c2C1=O`, for which the Potency was 20.9 µM (active) in the test with MKL-2 and 23.5 µM (active) in the test with WaGa. The Potency entry in the test on UISO was “inactive”.
As for `CO[C@H]1C[C@@H]2CC[C@@H](C)[C@@](O)(O2)C(=O)C(=O)N2CCCC[C@@H]2C(=O)O[C@H]([C@H](C)C[C@@H]2CC[C@H](OCCO)[C@H](OC)C2)CC(=O)[C@H](C)C=C(C)[C@@H](O)[C@@H](OC)C(=O)[C@H](C)C[C@H](C)C=CC=CC=C1C`, the Potency result in the test on MKL-2 is “inactive”. For the same molecule, the Potency in the test on UISO was 0.833 µM (active).
In the case of `CO[C@H]1C[C@@H]2CC[C@@H](C)[C@@](O)(O2)C(=O)C(=O)N2CCCC[C@@H]2C(=O)O[C@H]([C@H](C)C[C@@H]2CC[C@H](OP(C)(C)=O)[C@H](OC)C2)CC(=O)[C@H](C)C=C(C)[C@@H](O)[C@@H](OC)C(=O)[C@H](C)C[C@H](C)C=CC=CC=C1C`, the Potency entry with MKL-2 and with UISO was “inactive” each time. Also, the Potency in the test on WaGa was 23.5 µM (active).
Consider `Cc1ccn(-c2ccc(-c3ncco3)cc2)c(=O)c1-c1ccc2nc(N)ncc2c1`, for which the Potency result in the test with MKL-1, in the test with WaGa, with CAOV3, in the test with HeLa, in the test with Hek293T and in the test with JEG-3 was “inactive” each time. Moreover, the Potency entry with OV90 and in the test with Tov112D was “inactive” each time. Moreover, the Potency in the test with PA-1 is 11.2 µM (active); in the test with SKOV3, 3.55 µM (active); in the test on Tov-21-G, 11.2 µM (active).
